From the supplement of paper PMC3334620
In all, about 33,000 sequences were measured (“E-score (-0.5 to 0.5)”: median about -0.054, highest 2% from about 0.39 on). The full list was thinned out, with the highest values kept by preference.

These sequences were tested against Ylr278c (UniProt Q05854) (assay: PBM E-score (8-mer binding enrichment) (E-score (-0.5 to 0.5)); higher = stronger / more preferred TF binding). Details: protein concentration: 200 nM; construct: GST-DNA-binding domain.
Method: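 Universal 'all 10-mer' protein binding microarrays (Agilent AMADID 015681) probed with GST-tagged S. cerevisiae TFs (full-length or DBD) made by in vitro transcription/translation (PURExpress), about 100-200 nM. Bound TF was detected with fluorescent anti-GST. Each ungapped 8-mer (which stands for itself and its reverse complement) is scored by the PBM enrichment score (E-score), a modified Wilcoxon-Mann-Whitney statistic from -0.5 to +0.5, computed with the Universal PBM Analysis Suite. Scale: above 0.35 generally sequence-specific binding.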

UniProt Q05854, sequence (Q05854 whole entry, the tested form may be a part): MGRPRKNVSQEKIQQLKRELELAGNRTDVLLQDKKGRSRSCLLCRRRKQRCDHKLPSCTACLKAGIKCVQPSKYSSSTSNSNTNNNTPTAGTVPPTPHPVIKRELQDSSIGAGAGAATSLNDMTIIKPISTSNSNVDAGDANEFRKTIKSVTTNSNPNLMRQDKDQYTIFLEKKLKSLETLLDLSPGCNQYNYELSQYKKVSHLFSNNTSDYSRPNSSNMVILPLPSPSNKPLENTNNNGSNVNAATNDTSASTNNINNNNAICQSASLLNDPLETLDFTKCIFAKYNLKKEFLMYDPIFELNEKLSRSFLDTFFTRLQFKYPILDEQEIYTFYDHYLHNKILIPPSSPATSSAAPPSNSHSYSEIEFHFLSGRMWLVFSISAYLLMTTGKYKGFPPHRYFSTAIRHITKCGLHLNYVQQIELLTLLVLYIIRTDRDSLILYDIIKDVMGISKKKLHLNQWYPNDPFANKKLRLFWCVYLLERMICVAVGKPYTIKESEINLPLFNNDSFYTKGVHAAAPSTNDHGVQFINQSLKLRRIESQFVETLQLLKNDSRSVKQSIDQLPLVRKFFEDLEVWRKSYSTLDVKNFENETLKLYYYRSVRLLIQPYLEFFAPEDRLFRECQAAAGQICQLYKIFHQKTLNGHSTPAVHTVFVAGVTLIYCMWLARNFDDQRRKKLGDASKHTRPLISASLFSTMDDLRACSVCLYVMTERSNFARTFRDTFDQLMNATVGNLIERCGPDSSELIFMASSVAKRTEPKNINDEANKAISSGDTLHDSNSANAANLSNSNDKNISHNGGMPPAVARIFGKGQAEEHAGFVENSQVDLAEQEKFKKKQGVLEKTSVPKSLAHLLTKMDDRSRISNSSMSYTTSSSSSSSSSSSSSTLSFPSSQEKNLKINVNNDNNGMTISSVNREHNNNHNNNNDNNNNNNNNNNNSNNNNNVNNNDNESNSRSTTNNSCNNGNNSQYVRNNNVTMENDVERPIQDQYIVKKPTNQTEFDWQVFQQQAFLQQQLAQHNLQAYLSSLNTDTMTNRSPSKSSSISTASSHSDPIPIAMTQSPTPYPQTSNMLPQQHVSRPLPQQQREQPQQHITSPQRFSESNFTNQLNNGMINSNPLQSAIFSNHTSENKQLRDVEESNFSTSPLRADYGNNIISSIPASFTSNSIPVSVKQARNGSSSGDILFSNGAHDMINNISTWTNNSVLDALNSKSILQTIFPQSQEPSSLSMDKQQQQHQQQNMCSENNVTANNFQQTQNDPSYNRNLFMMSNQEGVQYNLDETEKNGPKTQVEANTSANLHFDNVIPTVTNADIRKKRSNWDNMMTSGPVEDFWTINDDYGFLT

Sequence | PBM E-score
CATCAGTA | -0.233
ACGGCCGG | 0.33
CATCCGCG | 0.197
CGCAATTC | 0.201
CCTCCGTA | 0.37
ACCGGTAT | 0.277
AACGCCGA | 0.433
AAGCAAAT | -0.19
GGTGTGAC | -0.172
AAAGCCGT | 0.137
CGACCCCG | 0.247
ATCCATTC | -0.0913
CCTCCCGA | 0.0701
GGCACTAC | -0.0733
CCTATCAC | -0.119
CCTGTCCC | -0.128
GGCTCCCA | -0.145
ACGCCGCC | 0.279
CCTTCTGC | -0.136
TCAGGAGA | -0.0923
ACTCTCCG | 0.405
CCGGAGCC | 0.422

Sequence | PBM E-score
GCTGGAGA | -0.271
ACACCGCT | 0.00228
AACTGACC | 0.152
GACTTTCC | 0.137
TCATCGGA | 0.408
CGTATCCC | 0.048
ACTGCTAA | -0.185
GTTTCGTA | 0.0178
CTGCAGCA | -0.151
ATACTCCC | 0.243
CGGATCCA | 0.221
AAGTTCAA | 0.118
ATTTCCAG | 0.0814
CGCGTCCA | 0.0142
GATCCTGC | -0.00417
AGCTAAGC | -0.164
AGCGGAGC | 0.381
GGGAATCA | -0.0137
ACTCCATC | 0.275
ACCGGCGG | 0.402
GGGAGTAC | 0.0396
ATAGTCCC | -0.153

Sequence | PBM E-score
CGGATTCC | 0.427
ATGGGAGA | -0.309
CACGTCAC | -0.147
ACGCTACT | 0.0556
CAATGGGC | -0.106
TACGGCAA | 0.129
ATCACTGC | -0.0314
CCACCGGC | 0.295
CCCCGGAG | 0.48
ACGCAAAG | -0.0959
ATCAGGAT | -0.018
GGTTCGAA | 0.0257
CGGCTGGA | 0.0769
AGGCGGAT | 0.237
TAAGAAAA | -0.0396
CATTCCGG | 0.384
ACGTCGGA | 0.385
ACAGTGAG | -0.301
ACGGAATC | 0.32
ATTTCATC | 0.166
CCCAACAA | -0.0374
GCCGAAAA | 0.359

Sequence | PBM E-score
AGCAGGAT | -0.079
ATCGGATG | 0.329
CCCGGCCG | 0.354
ACCTCCTA | -0.101
CCCCCGAC | 0.228
CGGGGTTC | 0.401
GCCCATAC | -0.275
ACCTCCGC | 0.425
CCGGAGCG | 0.458
GTATGCGA | -0.0635
GAAACTTC | 0.0593
CCCTGTCA | -0.228
AAGTCCGA | 0.483
AATTCCGA | 0.48
CGTCCATC | 0.145
CCGGGGTA | 0.408
TCCGCCGA | 0.437
CAGGAGAG | -0.205
TCGCCAGA | -0.26
CCGGGGCG | 0.42
AGGCCGAC | 0.324
